Screens deposited in PubChem BioAssay by several laboratories.
TWEAK-Fn14 inh: TWEAK-Fn14 signaling inhibition; TWEAK-stimulated Fn14 reporter cells, luciferase luminescence, 8 h; inhibition, % at 10 µM; 360,000 tested, 2% active; in the data active = inhibition above about 50%
TROY NFkB inh: blocks TROY-dependent signaling in reporter cells | Q293 LMP1-TROYcd NF-kB luciferase reporter, 4 h | inhibition, % at 10 µM | 360,000 tested, 0.98% active | AID 1347056;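 active = compounds whose plate-normalised and pattern-corrected inhibition of the luciferase reporter signal at the single screening dose is 50% or more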
LGR2 inh: inhibitors of bursicon-induced Drosophila LGR2 receptor cAMP signaling; HEK293 LGR2, CRE-luciferase, bursicon-stimulated, 4 h; inhibition, % at 9.99 µM; 380,000 tested, 0.35% active;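 active = drop in luminescence signal, shown as inhibition above about 50% in the replicate tests, limit read from the data, passing the limit was not always enough; inconclusive = probably only some replicates passing the limit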;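 note: agonist challenge used bursicon conditioned medium at about half maximal strength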
HSP90 refold inh: blocks HSP90-mediated luciferase refolding in reticulocyte lysate; Rabbit reticulocyte lysate, luciferase refolding luminescence, 3 h; inhibition, % at 5.6 µM; 290,000 tested, 0.91% active;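 active = inhibition above the screen-wide mean plus 3 SD, computed separately per campaign, cut at about 16% in these data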;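 note: 0% = DMSO wells and 100% = 60 µM geldanamycin wells; inhibitors lower the luminescence because luciferase stays unfolded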
The depositor's hits bear a star; ? = inconclusive; . = no result given; ! = not confirmed by another sample. Most compounds without a hit are left out; they make up all but 2.2% or so of the library.

SMILES	TWEAK-Fn14 inh	TROY NFkB inh	LGR2 inh	HSP90 refold inh
Cc1nn(-c2ccccc2Cl)c(Cl)c1/C=N/Nc1nc2ccccc2s1	108*	95*	72*	5
COC(=O)c1[nH]c2cccc(Cl)c2c1NC(=O)CN(C)C1CCCCC1	95*	-2	.	0
COc1ccc(Nc2nnc(SCC(=O)/C=C3/N(C)c4ccccc4C3(C)C)s2)cc1	71*	37	4	4
Cc1ccnc(NC(=O)c2ccc(C(=O)c3ccccc3)cc2)c1	88*	61*	55*	.
O=C(CSc1ncnc2ccccc12)Nc1ccc2c(c1)OCCO2	-3	-18	-13	1
C[C@@H]1CN([C@H](C)CO)C(=O)c2cc(Br)cnc2O[C@H]1CN(C)S(=O)(=O)c1ccc(F)cc1	.	.	5	.
COc1ccc(NC(=S)NC(NC(=O)c2cccc(Cl)c2)C(Cl)(Cl)Cl)c([N+](=O)[O-])c1 (stereo unspecified)	40	7	.	-1
Cc1ccc([N+](=O)[O-])cc1S(=O)(=O)N(C(=O)c1ccncc1)c1ccc2oc3c(c2c1)CCCC3	-2	22	13	-4
CCOC(=O)Nc1ccc2c(c1)N(C(=O)CCN(CC)CC)c1ccccc1S2=O (stereo unspecified)	64*	54*	36	-2
Cc1ccccc1-c1cnc2c(c1)C(=O)N([C@H](C)CO)C[C@@H](C)[C@@H](CN(C)CC1CCOCC1)O2	.	.	-5	.
C=CCn1c(SCC(=O)Nc2sccc2C(N)=O)nc2ccccc2c1=O	46	34	-14	-2
COc1cc(C(=O)O/N=C(\N)c2cccc([N+](=O)[O-])c2)cc(OC)c1OC	62*	-1	4	0
FC(F)(F)c1cc(-c2ccco2)nc(N2CCN(c3ccccc3)CC2)n1	-1	-2	-15	-9
S=c1[nH]nc(C2CCCCC2)n1/N=C/c1ccncc1	82*	14	21	0
CCCC(=O)Nc1ccc2c(c1)OC[C@@H](C)N(C(=O)CN(C)C)C[C@H](C)[C@@H](OC)CN(C)C2=O	.	.	-8	.
CCNC(=O)C[C@@H]1CC[C@H]2[C@@H](COc3ccc(NC(C)=O)cc3C(=O)N2C)O1	.	.	12	.
O=C(c1ccccc1Cl)N1N=C(c2ccc(Br)cc2)CC1c1nc2ccccc2[nH]1 (stereo unspecified)	19	61*	.	-5
CCOC(=O)c1c(C)[nH]c(C(=O)N/N=C/c2ccc(Br)cc2)c1C	55*	41	-17	2
Cc1ccc(S(=O)(=O)Nc2cccc3c2O[C@@H](CN(C)S(=O)(=O)c2ccc(F)cc2)[C@@H](C)CN([C@@H](C)CO)C3=O)cc1	.	.	0	.
COc1cc(CC(NC(C)=O)C(=O)NC2CCN(C(=O)c3ccc(C)cc3)CC2)cc(OC)c1 (stereo unspecified)	3	-12	1	-5
C#CCOCCOCCOCCNc1nc(N2CCN(C(=O)CCCCCCCCCCNC(=O)[C@H](CCCCN)n3cc(C[C@@H](C)CC)nn3)CC2)nc(N2CCN(C(=O)CCCCCCCCCCNC(=O)[C@H](CCCN=C(N)N)n3cc(C[C@@H](C)CC)nn3)CC2)n1	60*	41	.	.
COc1cccc(NC(=O)N[C@H]2C=C[C@@H](CC(=O)Nc3ccccc3)O[C@H]2CO)c1	.	.	-9	.
C[C@H]1CN([C@@H](C)CO)C(=O)Cc2cc(NS(=O)(=O)c3ccc(F)cc3)ccc2O[C@@H]1CN(C)Cc1ccc(C(F)(F)F)cc1	.	.	3	.
O=C(C[C@H]1C[C@H](C(=O)N2CCCCC2)[C@@]2(CCc3ccccc3)c3[nH]c4ccc(Cl)cc4c3CCN2C1=O)NCCc1ccccn1	69*	63*	.	.
Cc1cc(C(=O)Nc2cccc3c2O[C@@H](CN(C)S(=O)(=O)c2cccs2)[C@H](C)CN([C@@H](C)CO)C3=O)n(C)n1	.	.	-23	.
SMILES	TWEAK-Fn14 inh	TROY NFkB inh	LGR2 inh	HSP90 refold inh
CCn1c2c(c(=N)c3c1CCC3)CCCC2	16	-36	2	-1
Cc1cc(Cl)c(S(=O)(=O)Nc2ccon2)cc1OCC(=O)NC1CCCCC1	4	3	.	3
O=C1C(=O)c2ccc(-c3ccccc3)cc2-c2ccccc21	107*	83*	.	-2
Cc1cc(C(=O)COc2cccnc2[N+](=O)[O-])c(C)n1Cc1ccco1	14	1	17	3
O=C(NC(=S)Nc1ccc(CN2CCOCC2)cc1)c1ccc(-c2cccc(Cl)c2)o1	49	58*	67*	4
N/C(=C\C(=O)c1cc(Cl)ccc1O)C(Cl)(Cl)Cl	67*	8	-2	6
Oc1ccc(Cl)cc1Cc1cc(Cl)ccc1O	54*	54*	.	3
COc1ccc(C(=O)c2c(C(F)(F)F)oc3c2C(=O)c2ccccc2C3=O)cc1OC	58*	51*	.	1
CCn1nccc1C(=O)Nc1ccc(Cl)cc1Cl	55*	4	-19	-2
CC(C)c1cn(CC[C@@H]2CC[C@H](NS(=O)(=O)c3ccccc3)[C@H](CO)O2)nn1	.	.	-4	.
Cc1ccc(NC(=O)Cn2nc(C)c3ccccc3c2=O)cc1	72*	.	.	0
CC(C)(C)c1ccc(Oc2ccc(NC(=O)c3ccco3)cn2)cc1	78*	12	13	-1
COc1cccc(S(=O)(=O)N(C)C[C@@H]2Oc3ncc(C#Cc4ccc(C(F)(F)F)cc4)cc3C(=O)N([C@H](C)CO)C[C@@H]2C)c1	.	.	23	.
COc1cc(C(c2c(C)[nH][nH]c2=O)c2c(C)[nH][nH]c2=O)ccc1OCc1ccc([N+](=O)[O-])cc1	8	-29	.	8
COc1ccccc1N(C)S(=O)(=O)c1ccc(C(=O)NCCc2ccc(F)cc2)cc1	53*	6	-15	-2
O=C(c1ccc(S(=O)(=O)c2cccc(Cl)c2)c([N+](=O)[O-])c1)N1CCN(c2ccccn2)CC1	90*	58*	59*	-1
CCCCC(=O)N(C)c1c(C)nc2ccc(C(=O)N3CCCCC3)cn12	0	-13	100*	.
O=C([C@@H]1[C@@H](CO)[C@@H]2Cn3c(cccc3=O)[C@@H]2N1CC1CCCCC1)N1CCOCC1	.	.	-1	.
C[C@@H]1CN([C@@H](C)CO)C(=O)c2cc(NC(=O)NC3CCCCC3)ccc2O[C@@H](C)CCCCO[C@H]1CN(C)C(=O)Nc1ccccc1	.	.	0	.
Cc1ccc(S(=O)(=O)Nc2ccc3c(c2)C(=O)N([C@@H](C)CO)C[C@@H](C)[C@H](CN(C)CC2CCCCC2)O3)cc1	.	.	-12	.
Cc1ccc(NC(=O)Nc2nnc(-c3ccncc3)s2)cc1C	82*	36	?	-5
COc1cc(NC(=O)c2cnc(N)o2)cc(C(=O)Nc2cccc(C(F)(F)F)c2)c1	57*!	25	6	.
CCN(C(=O)c1ccc(C(C)(C)C)cc1)c1nnc(Cn2nnc3ccccc32)s1	73*	40	.	9
CCOCCCNC(=O)Cn1cnc2c(cnn2-c2ccc(C)c(C)c2)c1=O	108*	-2	-6	0
O=C1c2ccc(Oc3cccc([N+](=O)[O-])c3)cc2C(=O)N1c1ccccn1	17	28	.	1
SMILES	TWEAK-Fn14 inh	TROY NFkB inh	LGR2 inh	HSP90 refold inh
COc1ccc(C(=O)Oc2cccc(Nc3ncnc4ccccc34)c2)cc1OC	82*	54*	6	4
O=S(=O)(Cc1ccccc1)N1CCCCN2[C@@H](CO)[C@@H](c3ccc(-c4ccccc4)cc3)[C@@H]2C1	.	.	8	.
COc1cc2nc(CN(C)Cc3ccc(Cl)cc3)[nH]c(=O)c2cc1OC	20	-17	-7	2
Cc1c(C(=O)Nc2ccc(F)c(F)c2)oc2ccc(S(=O)(=O)N3CCCCC3)cc12	81*	50	13	1
O=C(/C=C\Nc1cccc(F)c1)c1cccs1	10	-56	.	0
N#Cc1ccc(NC(=O)Nc2ccc(Oc3ccc(NC(=O)Nc4ccc(C#N)cc4)cc3)cc2)cc1	105*	62*	33	2
CCCNC(=O)N[C@@H]1CC[C@@H](CCn2cc(C3CCCC3)nn2)O[C@H]1CO	.	.	3	.
COc1ccc(S(=O)(=O)N(C)C[C@H]2Oc3ccc(NS(=O)(=O)c4cn(C)cn4)cc3CC(=O)N([C@@H](C)CO)C[C@@H]2C)cc1	.	.	15	.
